# Measurements: the supplement of paper PMC9694430
# Structures can show the parent of a compound that is named as a salt.
# Experiments:
# Assay in all cases: thermal shift delta Tm vs DMSO control; higher = stronger stabilization (binding)
# Settings in all cases: 12.5 µM; protein concentration 2 µM
# LOC_OS01G01410-cb001 = tested on: LOC_OS01G01410-cb001
# Summary of the method: (§1)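 Rice kinase domain constructs, made in E. coli and purified, were placed in 96-well plates at 2 μM in 19.5 μl of 100 mM potassium phosphate pH 7.5, 150 mM NaCl, 10% glycerol and 5 × SYPRO Orange, with compound in DMSO. A temperature ramp from 25°C to 95°C at 0.05°C/s was used for differential scanning fluorimetry. The melting temperature shift is a triplicate mean compared with DMSO-only protein, derived from Boltzmann fits.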
# LOC_OS01G02750-cb003 = tested on: LOC_OS01G02750-cb003
# Summary of the method: as §1
# LOC_OS01G10900-cb004 = tested on: LOC_OS01G10900-cb004
# Summary of the method: as §1
# LOC_OS01G13800-cb001 = tested on: LOC_OS01G13800-cb001
# Summary of the method: as §1
# LOC_OS01G14860-cb001 = tested on: LOC_OS01G14860-cb001
# Summary of the method: as §1
# LOC_OS01G21960-cb002 = tested on: LOC_OS01G21960-cb002
# Summary of the method: as §1
# LOC_OS01G39600-cb002 = tested on: LOC_OS01G39600-cb002
# Summary of the method: as §1
# LOC_OS01G48390-cb002 = tested on: LOC_OS01G48390-cb002
# Summary of the method: as §1
# LOC_OS01G51400-cb002 = tested on: LOC_OS01G51400-cb002
# Summary of the method: as §1
# LOC_OS01G52050-cb004 = tested on: T1, LOC_OS01G52050-cb004
# T1 sequence (whole entry): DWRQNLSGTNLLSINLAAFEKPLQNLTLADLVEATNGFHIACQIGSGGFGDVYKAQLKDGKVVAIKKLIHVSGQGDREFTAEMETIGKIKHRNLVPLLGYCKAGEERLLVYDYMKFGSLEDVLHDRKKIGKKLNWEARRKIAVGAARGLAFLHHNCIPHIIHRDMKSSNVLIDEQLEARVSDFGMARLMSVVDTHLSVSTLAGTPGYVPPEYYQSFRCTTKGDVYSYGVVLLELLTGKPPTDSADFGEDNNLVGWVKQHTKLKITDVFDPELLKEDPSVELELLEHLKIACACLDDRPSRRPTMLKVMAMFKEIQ
# Summary of the method: as §1
# 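Further: purified Escherichia coli-expressed rice kinase domain construct.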
smiles,measurement,setting,value
O=C1NC(=O)/C(=C/c2ccc3c(c2)OC(F)(F)O3)S1,thermal shift delta Tm,LOC_OS01G01410-cb001,0.72 °C
same,thermal shift delta Tm,LOC_OS01G02750-cb003,0.45 °C
same,thermal shift delta Tm,LOC_OS01G10900-cb004,0.16 °C
same,thermal shift delta Tm,LOC_OS01G13800-cb001,0.44 °C
same,thermal shift delta Tm,LOC_OS01G14860-cb001,0.39 °C
same,thermal shift delta Tm,LOC_OS01G21960-cb002,1.11 °C
same,thermal shift delta Tm,LOC_OS01G39600-cb002,0.17 °C
same,thermal shift delta Tm,LOC_OS01G48390-cb002,0.77 °C
same,thermal shift delta Tm,LOC_OS01G51400-cb002,0.53 °C
same,thermal shift delta Tm,LOC_OS01G52050-cb004,0.79 °C
COc1cc2ncc(-c3ccccc3)nc2cc1OC [Tyrphostin AG 1296],thermal shift delta Tm,LOC_OS01G01410-cb001,2.03 °C
same,thermal shift delta Tm,LOC_OS01G02750-cb003,1.6 °C
same,thermal shift delta Tm,LOC_OS01G10900-cb004,0.44 °C
same,thermal shift delta Tm,LOC_OS01G13800-cb001,-0.26 °C
same,thermal shift delta Tm,LOC_OS01G14860-cb001,0.28 °C
same,thermal shift delta Tm,LOC_OS01G21960-cb002,0 °C
same,thermal shift delta Tm,LOC_OS01G39600-cb002,0.47 °C
same,thermal shift delta Tm,LOC_OS01G48390-cb002,0.55 °C
same,thermal shift delta Tm,LOC_OS01G51400-cb002,0.63 °C
same,thermal shift delta Tm,LOC_OS01G52050-cb004,1.69 °C
Cc1cc(C)c(/C=C2\C(=O)Nc3ccccc32)[nH]1 [Semaxanib (SU5416)],thermal shift delta Tm,LOC_OS01G01410-cb001,2.4 °C
same,thermal shift delta Tm,LOC_OS01G02750-cb003,1.81 °C
same,thermal shift delta Tm,LOC_OS01G10900-cb004,0.7 °C
same,thermal shift delta Tm,LOC_OS01G13800-cb001,-0.49 °C
same,thermal shift delta Tm,LOC_OS01G14860-cb001,0.24 °C
same,thermal shift delta Tm,LOC_OS01G21960-cb002,1.45 °C
same,thermal shift delta Tm,LOC_OS01G39600-cb002,0.58 °C
same,thermal shift delta Tm,LOC_OS01G48390-cb002,1.2 °C
same,thermal shift delta Tm,LOC_OS01G51400-cb002,0.58 °C
same,thermal shift delta Tm,LOC_OS01G52050-cb004,1.59 °C
CN1CC[C@H](c2c(O)cc(O)c3c(=O)cc(-c4ccccc4Cl)oc23)[C@H](O)C1 [Flavopiridol HCl],thermal shift delta Tm,LOC_OS01G01410-cb001,0.19 °C
same,thermal shift delta Tm,LOC_OS01G02750-cb003,0.76 °C
same,thermal shift delta Tm,LOC_OS01G10900-cb004,0.17 °C
same,thermal shift delta Tm,LOC_OS01G13800-cb001,0.42 °C
same,thermal shift delta Tm,LOC_OS01G14860-cb001,4.95 °C
same,thermal shift delta Tm,LOC_OS01G21960-cb002,1.89 °C
same,thermal shift delta Tm,LOC_OS01G39600-cb002,1.02 °C
same,thermal shift delta Tm,LOC_OS01G48390-cb002,0.58 °C
same,thermal shift delta Tm,LOC_OS01G51400-cb002,0.54 °C
same,thermal shift delta Tm,LOC_OS01G52050-cb004,1.03 °C
Cc1cc(Nc2nc(N[C@@H](C)c3ncc(F)cn3)ncc2Cl)[nH]n1,thermal shift delta Tm,LOC_OS01G01410-cb001,4.53 °C
same,thermal shift delta Tm,LOC_OS01G02750-cb003,2.77 °C
same,thermal shift delta Tm,LOC_OS01G10900-cb004,0.35 °C
same,thermal shift delta Tm,LOC_OS01G13800-cb001,-0.03 °C
same,thermal shift delta Tm,LOC_OS01G14860-cb001,2.85 °C
same,thermal shift delta Tm,LOC_OS01G21960-cb002,2.53 °C
same,thermal shift delta Tm,LOC_OS01G39600-cb002,4.56 °C
same,thermal shift delta Tm,LOC_OS01G48390-cb002,6.25 °C
same,thermal shift delta Tm,LOC_OS01G51400-cb002,0.55 °C
same,thermal shift delta Tm,LOC_OS01G52050-cb004,0.71 °C
C=CC(=O)N[C@H]1CCOC[C@H]1Nc1ncc2cc(-c3c(Cl)c(OC)cc(OC)c3Cl)ccc2n1,thermal shift delta Tm,LOC_OS01G01410-cb001,0.19 °C
same,thermal shift delta Tm,LOC_OS01G02750-cb003,-0.27 °C
same,thermal shift delta Tm,LOC_OS01G10900-cb004,2.28 °C
same,thermal shift delta Tm,LOC_OS01G13800-cb001,-0.14 °C
same,thermal shift delta Tm,LOC_OS01G14860-cb001,0.4 °C
same,thermal shift delta Tm,LOC_OS01G21960-cb002,0.24 °C
same,thermal shift delta Tm,LOC_OS01G39600-cb002,-0.48 °C
same,thermal shift delta Tm,LOC_OS01G48390-cb002,0.49 °C
same,thermal shift delta Tm,LOC_OS01G51400-cb002,-0.01 °C
same,thermal shift delta Tm,LOC_OS01G52050-cb004,1.84 °C
CC#CC(=O)N1CC[C@@H](n2c(=O)n(-c3ccc(Oc4ccccc4)cc3)c3c(N)ncnc32)C1 [ONO-4059 (GS-4059) hydrochloride],thermal shift delta Tm,LOC_OS01G01410-cb001,0.39 °C
same,thermal shift delta Tm,LOC_OS01G02750-cb003,0.39 °C
same,thermal shift delta Tm,LOC_OS01G10900-cb004,0.14 °C
same,thermal shift delta Tm,LOC_OS01G13800-cb001,-0.37 °C
same,thermal shift delta Tm,LOC_OS01G14860-cb001,0.23 °C
same,thermal shift delta Tm,LOC_OS01G21960-cb002,0.04 °C
same,thermal shift delta Tm,LOC_OS01G39600-cb002,0.11 °C
same,thermal shift delta Tm,LOC_OS01G48390-cb002,-0.2 °C
same,thermal shift delta Tm,LOC_OS01G51400-cb002,-0.08 °C
same,thermal shift delta Tm,LOC_OS01G52050-cb004,-0.56 °C
O=C(NOCC(O)CO)c1cc(Br)c(F)c(F)c1Nc1ccc(I)cc1F (stereo not given),thermal shift delta Tm,LOC_OS01G01410-cb001,0.9 °C
same,thermal shift delta Tm,LOC_OS01G02750-cb003,3.49 °C
same,thermal shift delta Tm,LOC_OS01G10900-cb004,1.07 °C
same,thermal shift delta Tm,LOC_OS01G13800-cb001,1.05 °C
same,thermal shift delta Tm,LOC_OS01G14860-cb001,1.29 °C
same,thermal shift delta Tm,LOC_OS01G21960-cb002,1.44 °C
same,thermal shift delta Tm,LOC_OS01G39600-cb002,0.76 °C
same,thermal shift delta Tm,LOC_OS01G48390-cb002,1.12 °C
same,thermal shift delta Tm,LOC_OS01G51400-cb002,0.46 °C
same,thermal shift delta Tm,LOC_OS01G52050-cb004,2.46 °C
FC(F)c1nc2ccccc2n1-c1nc(N2CCOCC2)nc(N2CCOCC2)n1,thermal shift delta Tm,LOC_OS01G01410-cb001,0.85 °C
same,thermal shift delta Tm,LOC_OS01G02750-cb003,0.92 °C
same,thermal shift delta Tm,LOC_OS01G10900-cb004,0.18 °C
same,thermal shift delta Tm,LOC_OS01G13800-cb001,0.89 °C
same,thermal shift delta Tm,LOC_OS01G14860-cb001,-0.06 °C
same,thermal shift delta Tm,LOC_OS01G21960-cb002,0.23 °C
same,thermal shift delta Tm,LOC_OS01G39600-cb002,0.94 °C
same,thermal shift delta Tm,LOC_OS01G48390-cb002,0.8 °C
same,thermal shift delta Tm,LOC_OS01G51400-cb002,0.35 °C
same,thermal shift delta Tm,LOC_OS01G52050-cb004,0.72 °C
